Test results: PubChem BioAssay
Inconclusive results are not listed. Active and inactive are the calls of the source.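 Rule for the calls, unless noted: active = viability loss from added drug above about 55%, and viability with drug at most 40%, in both replicates (limit read from the data, passing the limit was not always enough); inconclusive = both conditions met in only one replicate; inactive = neither replicate meets both conditions.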

What was measured:
[1] = HUVEC growth inhibition – cell-based, human, primary screen (AID 575;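 active = viability at or below 30% in both replicate assays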;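 note: 100% = median of untreated cell wells with 0.1% DMSO on each plate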); details: HUVEC proliferation, CellTiter-Glo luminescence, 72 h; at 10 µM; stronger effect = lower value
[2] = MRP1 drug-resistance reversers in H69AR cells – cell-based, doxorubicin co-treatment, pilot screen (AID 601); details: CellTiter-Glo, 72 h, at 10 µM; for differential viability (reversal): stronger effect = higher value
[3] = yeast transport mutant growth inhibition pilot in 384-well plates, post-Golgi transport modulator project (AID 636; in the data active = inhibition above about 31%); details: absorbance 615 nm, about 18 h, stronger effect = higher value
[4] = growth suppression of yeast trafficking mutant, preliminary HTS, modulators of trafficking downstream of Golgi apparatus project, 1536-format plate, OD 615 nm (AID 637; in the data active = inhibition above about 30%); details: yeast transport mutant growth, absorbance 615 nm, 18 h; stronger effect = higher value
[5] = H69AR cell proliferation blockers – human, duplicate replicates, primary screen (AID 580;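 active = viability at or under a set limit in both replicates, limit being median viability minus 3 SD, cut at about 48% in these data, passing the limit was not always enough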;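 note: 100% = mean luminescence of untreated wells and 0% = no signal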); details: H69AR lung tumor cells viability, ATP luminescence, 72 h; at 10 µM; stronger effect = lower value
[6] = S. cerevisiae growth inhibition in permissive medium (OD615), pilot counter-assay for S. cerevisiae lifespan shortening project, permissive growth control (AID 705;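 active = growth inhibition above 25% in both replicates, a cutoff set 3 SD above the mean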); details: OD615, 24 h, at 10 µM, stronger effect = higher value
[7] = S. cerevisiae growth inhibition in restrictive medium, OD615, pilot screen, restrictive growth control, yeast lifespan reduction project (AID 706;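 active = growth inhibition above a set limit, 3 SD over mean compound inhibition, in both replicates, cut at about 43% in these data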;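 note: modified DeaD lifespan yeast strain shifted to restrictive glucose medium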); details: OD615, 48 h, at 10 µM, stronger effect = higher value
[8] = doxorubicin toxicity protection in MRP-1 cells – H69AR cells, CellTiter-Glo, duplicate, MRP-1 activator project, pilot screen (AID 807;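 active = viability increase at or above a cutoff of the median across tested compounds plus 3 SD, cut at about 8.5% in these data, passing the limit was not always enough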;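 note: compound pretreatment 18-22 h then 72 h combined with doxorubicin; 0% = doxorubicin alone and 100% = vehicle without doxorubicin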); details: H69AR viability with doxorubicin, CellTiter-Glo luminescence; at 10 µM; stronger effect = higher value
[9] = viability of HCT116 without oncogenic beta-catenin – human colon tumor cells, pilot screen (AID 823;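 active = cell viability at or below a set limit in both duplicate runs, the limit being the all-compound median minus 4 SD, cut at about 23% in these data, passing the limit was not always enough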;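 note: 0% = wells killed by 20 µM Hyamine and 100% = untreated DMSO cell wells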); details: HCT116 beta-catenin knockout viability, CellTiter-Glo, 60 h; at 10 µM; stronger effect = lower value
[10] = viability of PTEN-null HCT116 cells – cell-based, HCT116 clonal line, CellTiter-Glo, pilot screen (AID 824;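 active = viability at or below 27.92% in each of two runs, the all-compound median minus 4 SD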;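 note: 0% = 20 µM Hyamine control and 100% = vehicle cell control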); details: HCT116 PTEN-deleted viability, 60 h, at 10 µM, stronger effect = lower value
[11] = RAM pathway blockade in budding yeast – dse1pr::URA3 reporter, 5-FOA selection, pilot screen (AID 869;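 active = inhibition over a set limit, the all-compound mean plus 3 SD, in both replicate runs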;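 note: 0% = DMSO wells with no growth and 100% = 10 µM 1-NA-PP1 with full growth; RAM network block rescues cells from 5-FOA so hits raise OD615 growth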); details: S. cerevisiae dse1pr::URA3 5-FOA growth, OD615, 2 d; at 10 µM; stronger effect = higher value; strain carries analog-sensitive mutant Cbk1 kinase
[12] = H69AR cells + 2 uM doxorubicin, measured here: viability with 2 uM doxorubicin, stronger effect = lower value
[13] = H69AR cells, compound alone cytotoxicity

Question: Which viability [1] does the source give for `COc1cccc2c1C(=O)c1c(O)c3c(c(O)c1C2=O)C[C@@](O)(C(=O)CO)C[C@@H]3O[C@H]1C[C@H](N)[C@H](O)[C@H](C)O1` here?
Answer: 22.1% (active)

Question: What about the differential viability (reversal) ([2]; H69AR cells + 2 uM doxorubicin) of the same compound?
Answer: -7.64% (inactive)

Question: And the viability [2, 12]?
Answer: 25.6%

Question: What about the viability [2, 13] of the same compound?
Answer: 18%

Question: And the inhibition [3]?
Answer: 0.26% (inactive)

Question: And the inhibition [4]?
Answer: 3% (inactive)

Question: Which viability [5] does the source give for `Oc1ccc(Nc2nc(-c3ccc(O)cc3)cs2)cc1` here?
Answer: 58.4% (inactive)

Question: And the differential viability (reversal) ([2]; H69AR cells + 2 uM doxorubicin)?
Answer: -29.7% (inactive)

Question: And the viability [2, 12]?
Answer: 88.1%

Question: What about the viability [2, 13] of the same compound?
Answer: 58.4%

Question: What about the inhibition [3] of the same compound?
Answer: -8.13% (inactive)

Question: What about the inhibition [4] of the same compound?
Answer: -4.13% (inactive)

Question: What does the source list for `O=S(=O)(Cc1ccc(Cl)cc1)Nc1ccc2c(c1)OCO2`?
Answer: viability [5]: 104% (inactive); differential viability (reversal) ([2]; H69AR cells + 2 uM doxorubicin): 17.3% (inactive); viability [2, 12]: 86.8%; viability [2, 13]: 104%; inhibition [3]: -0.53% (inactive); inhibition [4]: 4.29% (inactive)

Question: Which viability [1] does the source give for `COC(=O)c1ccc(NC2(C#N)C(=O)Nc3ccccc32)cc1` (stereo not given) here?
Answer: 69.2% (inactive)

Question: What about the differential viability (reversal) ([2]; H69AR cells + 2 uM doxorubicin) of the same compound?
Answer: -16.1% (inactive)

Question: What about the viability [2, 12] of the same compound?
Answer: 58.2%

Question: What about the viability [2, 13] of the same compound?
Answer: 42.1%

Question: What about the inhibition [3] of the same compound?
Answer: -5.33% (inactive)

Question: What about the inhibition [4] of the same compound?
Answer: 3.97% (inactive)

Question: Which results are given for `CCCCCCCCNC(C)C(O)c1ccc(SC(C)C)cc1` (stereo not given)?
Answer: viability [1]: 2.21% (active); differential viability (reversal) ([2]; H69AR cells + 2 uM doxorubicin): -0.28% (inactive); viability [2, 12]: 1.44%; viability [2, 13]: 1.16%

Question: What does the source list for `CN(C)c1ccc(/C=C/C(O)=C2/C(=O)N(C)C3(C)CC2c2ccccc2O3)cc1` (stereo not given)?
Answer: viability [1]: 55.4% (inactive); differential viability (reversal) ([2]; H69AR cells + 2 uM doxorubicin): -7.07% (inactive); viability [2, 12]: 44.6%; viability [2, 13]: 37.5%; inhibition [3]: -2.47% (inactive); inhibition [4]: -12.7% (inactive)

Question: Which viability [5] does the source give for `Cc1cc(C)c(C(=O)CSc2nnc(-c3ccccc3Br)o2)cc1C` here?
Answer: 73.1% (inactive)

Question: And the differential viability (reversal) ([2]; H69AR cells + 2 uM doxorubicin)?
Answer: -2.75% (inactive)

Question: What about the viability [2, 12] of the same compound?
Answer: 75.8%

Question: What about the viability [2, 13] of the same compound?
Answer: 73.1%

Question: What about the inhibition [3] of the same compound?
Answer: -3.87% (inactive)

Question: What about the inhibition [4] of the same compound?
Answer: 3.49% (inactive)

Question: Which viability [1] does the source give for `Nc1nc(Cl)nc2c1ncn2[C@@H]1O[C@H](CO)[C@@H](O)[C@H]1O` here?
Answer: 3.95% (active)

Question: What about the differential viability (reversal) ([2]; H69AR cells + 2 uM doxorubicin) of the same compound?
Answer: -24.3% (inactive)

Question: And the viability [2, 12]?
Answer: 74.6%

Question: What about the viability [2, 13] of the same compound?
Answer: 50.3%

Question: And the inhibition [3]?
Answer: -1.43% (inactive)

Question: And the inhibition [4]?
Answer: 1% (inactive)

Question: With `O=c1c2cn[nH]c2nc(SCc2ccc3c(c2)OCCO3)n1-c1ccccc1` as the compound, how does the viability [1] read?
Answer: 74.4% (inactive)

Question: What about the differential viability (reversal) ([2]; H69AR cells + 2 uM doxorubicin) of the same compound?
Answer: -22.2% (inactive)

Question: And the viability [2, 12]?
Answer: 83.9%

Question: And the viability [2, 13]?
Answer: 61.7%

Question: What about the inhibition [3] of the same compound?
Answer: 1.45% (inactive)

Question: And the inhibition [4]?
Answer: -4.44% (inactive)

Question: Which viability [1] does the source give for `CC(C)(C)n1nnnc1CN(Cc1ccco1)Cc1cc2cc3c(cc2[nH]c1=O)OCO3` here?
Answer: 78% (inactive)

Question: And the differential viability (reversal) ([2]; H69AR cells + 2 uM doxorubicin)?
Answer: -8.75% (inactive)

Question: And the viability [2, 12]?
Answer: 68%

Question: What about the viability [2, 13] of the same compound?
Answer: 59.3%

Question: What about the inhibition [3] of the same compound?
Answer: -8% (inactive)

Question: What about the inhibition [4] of the same compound?
Answer: 0.16% (inactive)

Question: Which results are given for `CCNc1nc(NC(C)C)nc(N(C#N)CCOc2ccc(Cl)cc2Cl)n1`?
Answer: viability [1]: 48.8% (inactive); differential viability (reversal) ([2]; H69AR cells + 2 uM doxorubicin): 20.4% (inactive); viability [2, 12]: 33.2%; viability [2, 13]: 53.6%; inhibition [3]: 16.2% (inactive); inhibition [4]: -3.81% (inactive)

Question: For `CC(=O)Oc1cccc(/C=c2\sc3nc(-c4ccco4)nn3c2=O)c1`, which viability [1] is on record?
Answer: 56.6% (inactive)

Question: And the differential viability (reversal) ([2]; H69AR cells + 2 uM doxorubicin)?
Answer: -3.61% (inactive)

Question: What about the viability [2, 12] of the same compound?
Answer: 55.8%

Question: What about the viability [2, 13] of the same compound?
Answer: 52.2%

Question: And the inhibition [3]?
Answer: -0.91% (inactive)

Question: What about the inhibition [4] of the same compound?
Answer: 1.27% (inactive)

Question: Which results are given for `COc1cc2c(cc1OC)C(c1ccccc1)N(C(=O)c1ccco1)CC2` (stereo not given)?
Answer: growth inhibition [6]: -21.2% (inactive); growth inhibition [7]: -17.6% (inactive); viability increase [8]: -3.16% (inactive); viability [9]: 68.4% (inactive); viability [10]: 63.5% (inactive); inhibition [11]: 2.55% (inactive)

Question: Which growth inhibition [6] does the source give for `COC(=O)c1ccc(CSc2ccc3nnc(-c4cccc(F)c4)n3n2)o1` here?
Answer: 6.12% (inactive)

Question: And the growth inhibition [7]?
Answer: 49% (active)

Question: And the viability increase [8]?
Answer: -3.24% (inactive)

Question: What about the viability [9] of the same compound?
Answer: 87.9% (inactive)

Question: What about the viability [10] of the same compound?
Answer: 91.4% (inactive)

Question: What about the inhibition [11] of the same compound?
Answer: -0.025% (inactive)

Question: With `CCOc1ccccc1NC1c2ccccc2C(=O)N1c1ccc(C)cn1` (stereo not given) as the compound, how does the growth inhibition [6] read?
Answer: -14.3% (inactive)

Question: What about the growth inhibition [7] of the same compound?
Answer: 3.06% (inactive)

Question: What about the viability increase [8] of the same compound?
Answer: -1.37% (inactive)

Question: What about the viability [9] of the same compound?
Answer: 88.2% (inactive)

Question: And the viability [10]?
Answer: 88% (inactive)

Question: And the inhibition [11]?
Answer: 0.395% (inactive)

Question: With `COCCCNC(=O)c1c(N)n(-c2cccc(S(N)(=O)=O)c2)c2nc3ccccc3nc12` as the compound, how does the viability [5] read?
Answer: 67.2% (inactive)

Question: What about the differential viability (reversal) ([2]; H69AR cells + 2 uM doxorubicin) of the same compound?
Answer: -8.22% (inactive)

Question: And the viability [2, 12]?
Answer: 75.4%

Question: What about the viability [2, 13] of the same compound?
Answer: 67.2%

Question: And the inhibition [3]?
Answer: -4.13% (inactive)

Question: What about the inhibition [4] of the same compound?
Answer: -0.79% (inactive)

Question: Which growth inhibition [6] does the source give for `Cc1cc(NC(=O)c2noc3c2CCc2ccccc2-3)n(-c2ccccc2)n1` here?
Answer: -11.9% (inactive)

Question: What about the growth inhibition [7] of the same compound?
Answer: -2.05% (inactive)

Question: And the viability increase [8]?
Answer: -2.71% (inactive)

Question: And the viability [9]?
Answer: 94.9% (inactive)

Question: What about the viability [10] of the same compound?
Answer: 98.3% (inactive)

Question: And the inhibition [11]?
Answer: 2.88% (inactive)
